Records with an inconclusive call do not appear. The source made the active and inactive calls. Unless noted, the call rests on the fitted dose curve; in most records, active means well fitted curve in the direction sought with a large enough effect; inconclusive means small, poorly fitted or top-dose-only effect, or another doubt; inactive means no such curve, though single readings can be large; an effect the other way counts as inactive or inconclusive.
Legend:
[1] = molecular target: Aldehyde dehydrogenase, mitochondrial (Homo sapiens) (UniProt P05091); assay: qHTS for Inhibitors of the Aldehyde Dehydrogenase Family (ALDH2) Confirmatory screens (AID 2061303; active means well fitted inhibition curve with a large enough effect; title and protocol of this record describe different tests; further: nearly all actives have a fitted effect of over 45% in size; further: potency means the concentration at half of the fitted maximal effect; on activity change, negative = inhibition: on the % scale 0 is the no-effect control and ±100 the full control effect); details: ALDH inhibition qHTS; series mostly up to 45.4 µM
[2] = qHTS for Inhibitors of the Aldehyde Dehydrogenase Family (ALDH1A2, ALDH1A3, ALDH2, ALDH3A1) (AID 2061307); details: ALDH inhibition qHTS; series mostly up to 50.3 µM; further: nearly all actives have a fitted effect of over 50% in size; on Potency: test system not described further here; potency means the concentration at half of the fitted maximal effect; on activity change, negative = inhibition: on the % scale 0 is the no-effect control and ±100 the full control effect
[3] = molecular target: Aldehyde dehydrogenase, mitochondrial (Homo sapiens) (UniProt P05091); assay: qHTS for Inhibitors of the Aldehyde Dehydrogenase Family (ALDH2) Primary screen (AID 2061308); details: ALDH2 enzyme inhibition qHTS, 1536-well; series mostly up to 56 µM; further: nearly all actives have a fitted effect of over 55% in size; further: potency means the concentration at half of the fitted maximal effect;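 on activity change, negative = inhibition: plate controls were vehicle for no effect and reference inhibitor for full effect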
[4] = molecular target: Retinaldehyde dehydrogenase 3 (Homo sapiens) (UniProt P47895); assay: qHTS for Inhibitors of the Aldehyde Dehydrogenase Family (ALDH1A3) Confirmatory screens (AID 2061311); details: ALDH inhibition qHTS; series mostly up to 46 µM; further: nearly all actives have a fitted effect of over 60% in size; further: potency means the concentration at half of the fitted maximal effect; on activity change, negative = inhibition: on the % scale 0 is the no-effect control and ±100 the full control effect
[5] = molecular target: Retinal dehydrogenase 2 (Homo sapiens) (UniProt O94788); assay: qHTS for Inhibitors of the Aldehyde Dehydrogenase Family (ALDH1A2) Confirmation screens (AID 2061314); details: ALDH1A2 enzyme inhibition qHTS confirmation; series mostly up to 45.9 µM; further: nearly all actives have a fitted effect of over 65% in size; further: potency means the concentration at half of the fitted maximal effect
[6] = molecular target: Retinaldehyde dehydrogenase 3 (Homo sapiens) (UniProt P47895); assay: qHTS for Inhibitors of the Aldehyde Dehydrogenase Family (ALDH1A3) Primary screen (AID 2061315); details: ALDH inhibition qHTS; series mostly up to 56 µM;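 further: plate controls were DMSO vehicle for no effect and reference inhibitor for full effect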
[7] = molecular target: Aldehyde dehydrogenase 1A1 (Homo sapiens) (UniProt P00352); assay: qHTS for Inhibitors of the Aldehyde Dehydrogenase Family (ALDH1A1) Confirmatory screens (AID 2061316); details: ALDH inhibition qHTS; series mostly up to 47.3 µM; further: nearly all actives have a fitted effect of over 65% in size; further: potency means the concentration at half of the fitted maximal effect; on activity change, negative = inhibition: on the % scale 0 is the no-effect control and ±100 the full control effect

CC(=O)Nc1sc2c(c1-c1cc3ccccc3[nH]1)CCNC2
active: Potency [5] 28.3 µM
inactive: Potency [1] | Potency [2] | Potency [3] | Potency [4] | Potency [6]

S=C(NCCCc1cnc[nH]1)NCCCN(Cc1ccc(Cl)c(Cl)c1)c1ccccn1
inactive: Potency [1] | Potency [2] | Potency [3] | Potency [4] | Potency [5] | Potency [6] | Potency [7]

Cn1nnnc1Sc1ncnc2scc(Br)c12
inactive: Potency [1] | Potency [2] | Potency [3] | Potency [4] | Potency [5] | Potency [6]

COc1cccc(OC2=NS(=O)(=O)c3ccccc32)c1
inactive: Potency [1] | Potency [2] | Potency [3] | Potency [4] | Potency [5] | Potency [6]

COc1ccc(CN2C(=O)c3ccccc3NC2c2ccc(OC)c(COc3ccc(NC(C)=O)cc3)c2)cc1 (configuration not stated)
active: Potency [1] 17.8 µM | Potency [2] 7.94 µM | Potency [4] 2.24 µM | Potency [5] 6.34 µM
inactive: Potency [3] | Potency [6]

c1cncc(CNc2ncnc3ccc(-c4ccoc4)cc23)c1
inactive: Potency [1] | Potency [2] | Potency [3] | Potency [4] | Potency [5] | Potency [6]

O=C1c2ccccc2NC(c2ccc(-c3ccc(Br)cc3)o2)N1O (configuration not stated)
inactive: Potency [6]
active: Potency [1] 0.891 µM | Potency [2] 11.3 µM | Potency [3] 1 µM | Potency [4] 12.7 µM | Potency [5] 12.7 µM

Nc1ccc(S(=O)(=O)N2CCN(S(=O)(=O)c3c(F)cccc3F)CC2)cc1
inactive: Potency [1] | Potency [2] | Potency [3] | Potency [4] | Potency [5] | Potency [6]

Cc1cc(C)n2ncc(C(=O)Nc3ccc4c(c3)OCO4)c2n1
inactive: Potency [1] | Potency [2] | Potency [3] | Potency [4] | Potency [5] | Potency [6]

Cc1cn([C@H]2C[C@H](N[S+](=O)([O-])Cc3ccc(Cl)cc3)[C@@H](CO)O2)c(=O)[nH]c1=O
inactive: Potency [1] | Potency [2] | Potency [3] | Potency [4] | Potency [5] | Potency [6]

CC(=O)Nc1sc2c(c1-c1cnn(C(C)=O)c1)CCNC2
inactive: Potency [1] | Potency [2] | Potency [3] | Potency [4] | Potency [5] | Potency [6]

Cc1nc2ccc(Nc3nc(Nc4c(C)cc(C=CC#N)cc4C)nc4nc[nH]c34)cc2s1
inactive: Potency [1] | Potency [3] | Potency [4] | Potency [5] | Potency [6]
active: Potency [2] 10.1 µM

O=C1NS(=O)(=O)c2cc3c(cc21)C(=O)NS3(=O)=O
inactive: Potency [1] | Potency [2] | Potency [3] | Potency [4] | Potency [5] | Potency [6]

NC(=O)C1CCN(c2ncc(-c3ccc(Cl)cc3)s2)CC1
inactive: Potency [1] | Potency [3] | Potency [4] | Potency [5] | Potency [6]
active: Potency [2] 12.7 µM

NC(=O)C1CCN(c2nc(-c3ccc([N+](=O)[O-])cc3)cs2)CC1
inactive: Potency [3] | Potency [6]
active: Potency [1] 25.1 µM | Potency [2] 11.3 µM | Potency [4] 22.5 µM | Potency [5] 3.18 µM

COc1ccc(-c2nc3ccccc3s2)cc1
inactive: Potency [1] | Potency [3] | Potency [5]
active: Potency [2] 1.7 µM | Potency [4] 1.42 µM

Fc1ccc(CSc2nc3ncc(Br)cc3[nH]2)cc1
inactive: Potency [1] | Potency [2] | Potency [3] | Potency [4] | Potency [5] | Potency [6] | Potency [7]

NC1CCN(c2cnc3c(O)ccc(C(=O)O)c3c2)CC1
inactive: Potency [1] | Potency [2] | Potency [3] | Potency [6]
active: Potency [4] 20.1 µM | Potency [5] 14.2 µM

Cc1ccc(OCCn2c(CCNC(=O)c3cccc(Cl)c3)nc3ccccc32)cc1
inactive: Potency [1] | Potency [2] | Potency [3] | Potency [4] | Potency [5] | Potency [6]

O=C(O)c1ccc2c(c1)C(=O)N([C@]1(C(=O)O)C[C@H]1c1ccccc1)C2=O
inactive: Potency [1] | Potency [2] | Potency [3] | Potency [4] | Potency [5] | Potency [6]

COc1ccc(C2Nc3ccccc3C(=O)N2Cc2ccc(Cl)cc2)cc1COc1ccc(NC(C)=O)cc1 (configuration not stated)
active: Potency [1] 3.98 µM | Potency [2] 2.25 µM | Potency [4] 3.55 µM | Potency [5] 12.7 µM
inactive: Potency [3] | Potency [6]

COc1cc(CNc2ncnc3ccc(-c4c(C)noc4C)cc23)cc(OC)c1OC
inactive: Potency [1] | Potency [2] | Potency [3] | Potency [4] | Potency [5] | Potency [6]

Cc1ccc(-c2nccc(=O)n2CC(=O)NCCc2ccccc2)cc1
inactive: Potency [1] | Potency [2] | Potency [3] | Potency [4] | Potency [5] | Potency [6]

Cc1nnc(-c2cnn(C)c2N)n1CCCn1ccnc1
inactive: Potency [1] | Potency [2] | Potency [3] | Potency [4] | Potency [5] | Potency [6] | Potency [7]

Nc1ncnc2c1ncn2[C@@H]1O[C@H](CN[S+](=O)([O-])NC(=O)c2cccc(-c3noc(-c4ccccc4F)n3)c2)[C@@H](O)[C@H]1O
active: Potency [2] 1.2 µM | Potency [4] 0.252 µM | Potency [5] 14.2 µM
inactive: Potency [1] | Potency [3]

Cc1ccc(OCCn2c(CCNC(=O)c3ccccc3C(F)(F)F)nc3ccccc32)cc1
inactive: Potency [1] | Potency [2] | Potency [3] | Potency [4] | Potency [5] | Potency [6]

O=C(Nc1ccc(F)c(C(F)(F)F)c1)Nc1nnc(C2CCCCC2)s1
active: Potency [3] 8.91 µM
inactive: Potency [1] | Potency [2] | Potency [4] | Potency [5] | Potency [6]

COc1ccc(C=O)cc1COc1ccc(NC(C)=O)cc1
inactive: Potency [3] | Potency [6]
active: Potency [1] 3.16 µM | Potency [2] 0.318 µM | Potency [4] 15.8 µM | Potency [5] 3.18 µM

O=C(Nc1ccccc1)OCc1c(-c2ccccc2)no[n+]1[O-]
inactive: Potency [1] | Potency [3] | Potency [4] | Potency [5] | Potency [6]
active: Potency [2] 11.3 µM

O=C1c2ccccc2NC(c2ccc(-c3cccc([N+](=O)[O-])c3)o2)N1O (configuration not stated)
active: Potency [1] 4.49 µM | Potency [2] 2.25 µM | Potency [3] 10 µM | Potency [4] 4.49 µM | Potency [5] 2.52 µM | Potency [7] 3.18 µM
inactive: Potency [6]

O=[S+]([O-])(NCc1nccs1)c1ccc(Nc2nc(-c3ccccc3)cs2)cc1
inactive: Potency [1] | Potency [2] | Potency [3] | Potency [4] | Potency [5] | Potency [6]

C[C@@H](N)C(=O)Nc1ccc(Cl)cc1C(=O)c1ccc[nH]1
inactive: Potency [1] | Potency [2] | Potency [3] | Potency [4] | Potency [5] | Potency [6]

CCC(=O)C1CCCN(C(=O)CC(c2ccc3c(c2)OCO3)c2c(O)cc(OC)cc2OC)C1 (configuration not stated)
inactive: Potency [1] | Potency [2] | Potency [3] | Potency [4] | Potency [5] | Potency [6] | Potency [7]

FC(F)(F)c1ccccc1-c1nc(NCc2ccc(-c3cccnc3)cc2)c2ccccc2n1
inactive: Potency [1] | Potency [2] | Potency [3] | Potency [5] | Potency [6]
active: Potency [4] 10.1 µM

CCCCC(=O)N1CCC(C(=O)Nc2ccc([S+](=O)([O-])Nc3nccs3)cc2)CC1
inactive: Potency [1] | Potency [2] | Potency [3] | Potency [4] | Potency [5] | Potency [6]

O=C1CCCC2=C1C(c1cccnc1Cl)N=C(Nc1nc3ccccc3o1)N2 (configuration not stated)
active: Potency [5] 22.5 µM
inactive: Potency [1] | Potency [2] | Potency [3] | Potency [4] | Potency [6]

Cc1ccc(CNc2ccc(N3CCNCC3=O)cc2)cc1
inactive: Potency [1] | Potency [2] | Potency [3] | Potency [6]
active: Potency [4] 14.2 µM | Potency [5] 10.1 µM

COc1ccc(C2=Nn3c(nnc3-c3cccc(OC)c3)SC2)cc1
inactive: Potency [1] | Potency [3] | Potency [4] | Potency [5] | Potency [6] | Potency [7]
active: Potency [2] 12.7 µM

CCOc1ccccc1-c1nnc2n1N=C(c1ccc(OC)cc1)CS2
active: Potency [2] 7.94 µM | Potency [7] 17.9 µM
inactive: Potency [1] | Potency [3] | Potency [4] | Potency [5] | Potency [6]

O=S1(=O)N=C(Oc2ccccc2)c2ccccc21
inactive: Potency [1] | Potency [2] | Potency [3] | activity change, negative = inhibition [4] -14.1% [at 0.022 µM] | Potency [5] | Potency [6] | Potency [7]

FC(F)(F)c1cc(N2CCN(C(=S)Nc3cc(Cl)ccn3)CC2)cc(C(F)(F)F)c1
active: Potency [7] 22.5 µM
inactive: Potency [1] | Potency [2] | Potency [3] | Potency [4] | Potency [5] | Potency [6]

Cc1nc(C)c(-c2ccc3ncnc(NCc4ncc[nH]4)c3c2)s1
inactive: Potency [1] | Potency [2] | Potency [3] | Potency [4] | Potency [5] | Potency [6] | Potency [7]

COc1ccc(C2=Nn3c(nnc3-c3cc(OC)cc(OC)c3)SC2)cc1
inactive: Potency [1] | Potency [2] | Potency [3] | Potency [4] | Potency [5] | Potency [6] | Potency [7]

Cc1cc2c(s1)c1cnn(Cc3c(Cl)ccc(C)c3F)c(=O)c1n2C
inactive: Potency [1] | Potency [2] | Potency [3] | Potency [4] | Potency [5] | Potency [6] | Potency [7]

N#CSc1cc(SC#N)c(N)nc1N
inactive: Potency [6]
active: Potency [1] 14.1 µM | Potency [2] 5.62 µM | Potency [3] 3.55 µM | Potency [4] 10.1 µM | Potency [5] 1.79 µM | Potency [7] 0.896 µM

Cc1ccc2nc3sc(C(=O)NCc4ccco4)cc3cc2c1
active: Potency [1] 12.7 µM | Potency [2] 11.3 µM | Potency [4] 10.1 µM | Potency [5] 7.12 µM | Potency [7] 7.12 µM
inactive: Potency [3] | Potency [6]

Cc1nnc(-c2ccccc2C(C)C)nc1NCc1ccc(-c2cccnc2)cc1
active: Potency [4] 12.7 µM
inactive: Potency [1] | Potency [2] | Potency [3] | Potency [5] | Potency [6] | Potency [7]

O=C(O)c1ccc(S(=O)(=O)N[C@H](Cc2ccccc2)C(=O)O)cc1
inactive: Potency [1] | Potency [2] | Potency [3] | Potency [4] | Potency [5] | Potency [6] | Potency [7]

CC(C)(C)c1ccc(C[C@H](C(=O)O)N2C(=O)c3ccc(C(=O)O)cc3C2=O)cc1
inactive: Potency [1] | Potency [2] | Potency [3] | Potency [4] | Potency [5] | Potency [6] | Potency [7]

O=C1NC(=O)/C(=C/c2cccn2-c2ccc(P(O)O)cc2)N1
inactive: Potency [1] | Potency [2] | Potency [3] | Potency [4] | Potency [5] | Potency [6] | Potency [7]

O=C(C1CCN(c2nc(-c3ccc(Br)cc3)cs2)CC1)N1CCNCC1
active: Potency [7] 25.2 µM
inactive: Potency [1] | Potency [2] | Potency [3] | Potency [4] | Potency [5] | Potency [6]

C=CCNc1oc(-c2cccs2)nc1C#N
inactive: Potency [1] | Potency [2] | Potency [3] | Potency [4] | Potency [5] | Potency [6] | Potency [7]

Cc1ccc(S(=O)(=O)NC(N)=NCCC[C@@H](NC(=O)CNC(=O)c2ccccc2)C(=O)Nc2cc(C(F)(F)F)ccc2Cl)cc1
inactive: Potency [1] | Potency [2] | Potency [3] | Potency [4] | Potency [5] | Potency [6] | Potency [7]

— PubChem BioAssay (NCATS)
